The structures appear in SMILES notation. Records with an inconclusive call do not appear. Calls of active or inactive are those of the source. Calls come from the whole dose curve; as a rule, active = well fitted cell-killing curve with a large enough effect; inconclusive = small, poorly fitted or top-dose-only effect, or effect the other way; inactive = no such curve, though single readings can be large or run the other way.

The results in this text go back to PubChem BioAssay (NCATS).
Potency is the fitted concentration of half-maximal effect.

The test in a line: Quantitative High-Throughput drug screen in 47 multiple myeloma cell lines against the NCATS MIPE library collection: KMS28BM_JCRB cell viability assay (AID 1919874). Note: nearly all actives have a fitted effect of over 35% in size. The note with it: CellTiter-Glo ATP, 48 h; series mostly up to 45.8 µM. In short, it runs like this:
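Myeloma cells (500/well) treated with MIPE 4.0 compounds for 48 h at 37 °C, 5% CO2. Viability read as ATP via CellTiter-Glo luminescence after 5 min at RT; DMSO-only wells = 100%, media-only = 0% viability.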
Background: ATP-based viability assays read luminescence as a measure of living cells.
As to `CC(=O)O[C@@]12CO[C@H]1C[C@H](O)[C@@]1(C)C(=O)[C@H](O)C3=C(C)[C@@H](OC(=O)C(O)[C@@H](NC(=O)OC(C)(C)C)c4ccccc4)C[C@@](O)([C@@H](OC(=O)c4ccccc4)[C@@H]21)C3(C)C` (some centres not stated), the Potency result is “inactive”.

On to `COc1cc(N2CCC(C(N)=O)CC2)ccc1Nc1nc(N)c(Cl)c(Nc2ccccc2S(=O)(=O)C(C)C)n1`, for which the Potency is 833 nM (active).

`O=C(C=CC#Cc1cccc(NS(=O)(=O)c2ccccc2)c1)NO`: the Potency was 833 nM (active).

On to `C=CCNC1=C2C[C@@H](C)C[C@H](OC)[C@@H](O)[C@@H](C)C=C(C)[C@H](OC(N)=O)[C@@H](OC)C=CC=C(C)C(=O)NC(=CC1=O)C2=O`, for which the Potency was 662 nM (active).

On to `CCC(C=C[C@@H]1OC(=O)C=C[C@H]1C)=C[C@H](C)CC=CC(C)=C[C@@H](C)C(=O)[C@@H](C)[C@H](O)[C@@H](C)CC(C)=CC(=O)O`, for which the Potency is 11 nM (active).

On to `O=c1[nH]c(=O)n([C@H]2C[C@@H](O)[C@@H](CO)O2)cc1C=CBr`, for which the Potency entry is “inactive”.

For the compound `Nc1ncn([C@@H]2O[C@H](CO)[C@@H](O)[C@@H]2O)c(=O)n1`, the Potency was 16600 nM (active).

With `C[C@H](NCc1ccc(OCc2cccc(F)c2)cc1)C(N)=O`, the Potency is 5900 nM (active).

Regarding `O=C(NCc1ccccc1)[C@H](Cc1ccccc1)NC(=O)[C@@H]1O[C@@H]1C(=O)NCCc1ccc(O)cc1`, the Potency result was “inactive”.

For `O=c1[nH]c(=O)n([C@H]2C[C@@H](O)[C@@H](CO)O2)cc1F`, the Potency was 20900 nM (active).

Turning to `C=C1C(=O)O[C@H]2[C@@H]1CCC(C)=CCC[C@@]1(C)O[C@@H]21`, the Potency was 7430 nM (active).

Take `C[C@@]12C(=O)OC(=O)[C@@]1(C)C1CCC2O1`: the Potency was 1050 nM (active).

`COc1cc(OC)c(C=CS(=O)(=O)Cc2ccc(OC)c(NCC(=O)O)c2)c(OC)c1`: the Potency was 132 nM (active).

With `CNC(=O)c1ccc(Nc2cc(Nc3ccccc3S(=O)(=O)C(C)C)c3cc[nH]c3n2)nc1`, the Potency was 1320 nM (active).

Turning to `OCc1ccccc1O[C@@H]1O[C@H](CO)[C@H](O)[C@H](O)[C@H]1O`, the Potency entry is “inactive”.

For the compound `CCOC(=O)N1CCN([N+]([O-])=NOc2ccc([N+](=O)[O-])cc2C#N)CC1`, the Potency is 935 nM (active).

`C=CC[C@@H]1C=C(C)C[C@H](C)C[C@H](OC)[C@H]2O[C@@](O)(C(=O)C(=O)N3CCCC[C@H]3C(=O)O[C@H](C(C)=C[C@@H]3CC[C@H](O)[C@H](OC)C3)[C@@H](C)[C@@H](O)CC1=O)[C@@H](C)C[C@@H]2OC`: the Potency is 833 nM (active).

In the case of `CC(C=CC1=C(C)CCCC1(C)C)=CC=CC(C)=CC(=O)Nc1ccc(O)cc1`, the Potency is 17100 nM (active).

Turning to `C[C@]12CC[C@@H]3c4ccc(O)cc4CC[C@H]3[C@H]1CC[C@H]2O`, the Potency was 23500 nM (active).

As for `C=CCNc1c(O)cc2c(O)c1C[C@@H](C)C[C@H](OC)[C@@H](O)[C@@H](C)C=C(C)[C@H](OC(N)=O)[C@@H](OC)C=CC=C(C)C(=O)N2`, the Potency is 935 nM (active).

With `CN1CCCN(C(=O)c2cccc(-c3ccc(C=C4C(=O)Nc5ccc(Cl)cc54)o3)c2)CC1`, the Potency was 10500 nM (active).

On to `CC(C)(O)Cn1c(NC(=O)c2ccc(-c3cn[nH]c3)s2)nc2cc(CN3CCOCC3)ccc21`, for which the Potency was 743 nM (active).

Take `CCNC(=O)Nc1ccc(-c2nc3c(c(N4CCOC[C@H]4C)n2)CCN(C2COC2)C3)cc1`: the Potency is 526 nM (active).

Regarding `CC(C=CC(=O)NO)=C[C@@H](C)C(=O)c1ccc(N(C)C)cc1`, the Potency is 187 nM (active).

Turning to `Cc1nc(NC(=O)N2CCC[C@@H]2C(N)=O)sc1-c1ccnc(C(C)(C)C(F)(F)F)c1`, the Potency was 1180 nM (active).

As to `O=C(Nc1cc2cc[nH]c2cn1)c1ccccc1`, the Potency is 5260 nM (active).

Consider `COC(=O)C=CC(=O)OC`, for which the Potency result is “inactive”.

On to `CCOC(=O)[C@H](CCc1ccccc1)N[C@@H](C)C(=O)N1[C@@H](C(=O)O)C[C@H]2CCC[C@@H]21`, for which the Potency was 5900 nM (active).

On to `COc1cccc2c1C(=O)c1c(O)c3c(c(O)c1C2=O)C[C@@](O)(C(=O)CO)C[C@H]3O[C@H]1C[C@H](N)[C@H](O)[C@H](C)O1`, for which the Potency is 296 nM (active).

On to `C=CC(=O)Nc1cc(NC(=O)c2ccc(C)c(NC(=O)c3ccno3)c2)cc(C(F)(F)F)c1`, for which the Potency is 20900 nM (active).

For `CCCNC(=O)[C@H]1O[C@H]1C(=O)N[C@H](C(=O)N1CCC[C@@H]1C(=O)OC)C(C)CC` (some centres not stated), the Potency is 7430 nM (active).

For the compound `C[C@H](NC(=O)C(C#N)=Cc1cccc(Br)n1)c1ccccc1`, the Potency was 7430 nM (active).
